Source: PubChem (National Center for Advancing Translational Sciences (NCATS))
Hits are enriched below; roughly 3.1% of the tested compounds scored in any of these assays.
Tau fibril FP: inhibitors of human tau fibril formation. P10636. K18 P301L tau heparin fibrillization, Alexa594 FP, 6 h. Potency, µM (series often up to 57.7 µM), hits mostly inhibitors. actives 0.39% (n = 280,000); note: nearly all actives have a fitted effect of over 55% in size
Target sequence (P10636 561-689 P618L limits assumed): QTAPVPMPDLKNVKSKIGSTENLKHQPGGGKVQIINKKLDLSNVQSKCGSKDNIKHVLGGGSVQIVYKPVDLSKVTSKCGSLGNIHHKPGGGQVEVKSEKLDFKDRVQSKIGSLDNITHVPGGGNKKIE
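Human K18 P301L fragment (15 uM unlabeled plus 0.24 uM Alexa 594-labeled) in 100 mM sodium acetate pH 7 with compound, aggregation induced by 20 uM heparin for 6 hr at 37 C. ThT (30 uM) added for 1 hr, then Alexa 594 FP read.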
TexasRed fluor: Texas Red fluorescence interference in TRb-SRC2 counter-screen. TRb/SRC2 Texas Red total fluorescence interference. Potency, µM (highest dose often 106 µM). actives 0.29% (n = 280,000). AID 1479; active = well fitted curve in either direction with a large enough effect; inconclusive = small, poorly fitted or top-dose-only effect
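Flags fluorescent or light-absorbing compounds by total fluorescence, S + 2P, at 555 nm excitation and 632 nm emission. Mixture: 20 nM Texas Red SRC2 peptide, 0.6 uM human TRb LBD, 1 uM T3, 5% DMSO; compound exposure 5 h at ambient temperature.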
Tau ThT inhib: blocks human tau fibril formation measured by thioflavin T; recombinant tau K18 P301L, heparin-induced fibrillization, ThT fluorescence; AID 1460; actives 2.1% (n = 270,000); P10636; Potency, µM (top dose mostly 57.4 µM), most hits filed as inhibitors; note: nearly all actives have a fitted effect of over 55% in size
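Using a mix of unlabeled (15 uM) and Alexa 594-labeled (0.24 uM) tau K18 P301L, heparin-triggered fibrillization over 6 hr at 37 C was scored by ThT fluorescence.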
Tau fluor cs: counter-screen for tau fibril formation inhibitors; Potency, µM (series often up to 57.7 µM); tau K18 P301L (four-repeat tau fragment) Alexa594 fluorescence, heparin fibrillization; actives 0.93% (n = 280,000); AID 1463; note: nearly all actives have a fitted effect of over 55% in size
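Human K18 P301L tau (15 uM unlabeled plus 0.24 uM Alexa 594-labeled, final) in 100 mM sodium acetate pH 7 was mixed with compound and 20 uM heparin and incubated 6 hr at 37 C.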
TRb-SRC2 inh: disrupts binding of human TR beta to SRC2; P10828; TRbeta-SRC2 peptide binding, fluorescence polarization; receptor liganded with 1 µM T3; Potency, µM (highest dose often 106 µM), hits mostly inhibitors; actives 0.065% (n = 280,000); AID 1469; note: nearly all actives have a fitted effect of over 50% in size
Target sequence (P10828 whole entry, looked up): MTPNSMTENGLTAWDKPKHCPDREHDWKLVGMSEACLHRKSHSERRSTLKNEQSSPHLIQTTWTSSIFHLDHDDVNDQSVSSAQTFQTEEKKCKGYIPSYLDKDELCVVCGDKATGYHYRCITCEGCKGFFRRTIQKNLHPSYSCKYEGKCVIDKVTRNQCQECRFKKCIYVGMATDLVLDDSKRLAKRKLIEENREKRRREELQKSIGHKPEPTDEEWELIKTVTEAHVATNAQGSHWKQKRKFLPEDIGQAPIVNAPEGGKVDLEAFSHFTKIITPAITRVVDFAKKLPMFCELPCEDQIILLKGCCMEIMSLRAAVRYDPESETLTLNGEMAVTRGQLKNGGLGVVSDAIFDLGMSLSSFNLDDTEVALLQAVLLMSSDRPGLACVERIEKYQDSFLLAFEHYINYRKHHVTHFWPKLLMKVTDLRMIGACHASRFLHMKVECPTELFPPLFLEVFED
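Human TRb LBD (0.6 uM) plus Texas Red-labeled SRC2 peptide (20 nM), 1uM T3, 5% DMSO, 5 hr at ambient temperature. Decreased polarization (555/632 nm) flags inhibition; data normalized to free and bound peptide controls.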
Each line names hits and unclear results; the compound was inactive in the other large screens; [ ] = dose if it differs, or a comment. Unless noted, calls come from the whole dose curve; as a rule, active = well fitted curve in the direction sought with a large enough effect; inconclusive = small, poorly fitted or top-dose-only effect, or another doubt; inactive = no such curve, though single readings can be large; an effect the other way counts as inactive or inconclusive.

COc1ccc(-c2csc(/C(C#N)=C\c3ccc(O)c([N+](=O)[O-])c3)n2)cc1OC	Tau ThT inhib 1.3µM, Tau fluor cs 4.5µM[quencher]
CCOc1ccc(Nc2nc(N)c(C(=O)c3ccccc3Cl)s2)cc1	Tau ThT inhib inconclusive, Tau fluor cs 15.8µM[quencher]
CC(C)c1cccc2nc3c(c(C(C)(C)C)c12)Cn1c-3cccc1=O	none
O=C(Nc1ccccc1)c1ccc(NCCc2ccccc2)c([N+](=O)[O-])c1	Tau fibril FP inconclusive
CN(C)c1ccc(N=Nc2ccccc2C(=O)OCC(=O)N(C)c2ccccc2)cc1	Tau fibril FP inconclusive, Tau ThT inhib 1.58µM
N#C/C(=C\c1cccnc1)c1nc2c(s1)CCCC2	none
COC(=O)C1=C[C@@H](C(=O)OC)C2C3=C(C(=O)[C@]2(C)NC(=O)c2ccccc2)[C@H](C)n2c(=O)n(-c4ccccc4)c(=O)n2[C@@H]3C1 (stereo not given in full)	none (no result: Tau fibril FP, Tau ThT inhib, Tau fluor cs)
O=[N+]([O-])c1ccc(-c2ccc(/C=N/c3c(-c4ccco4)nc4ccccn34)o2)cc1	Tau ThT inhib 2.8µM, Tau fluor cs inconclusive
Cc1ccc(NNC(=O)C(O)(c2cccc(C(F)(F)F)c2)c2cccc(C(F)(F)F)c2)cc1	Tau fluor cs 13µM[quencher]
COc1ccc(-c2[nH]c3ccccc3c2SCCNC(=O)c2cc(OC)c(OC)c(OC)c2)cc1	Tau ThT inhib inconclusive, Tau fluor cs 7.08µM[quencher]
O=C1N=c2ccccc2=C1c1sc(NS(=O)(=O)Cc2ccccc2)nc1O	Tau ThT inhib 7.9µM
COc1cc(Cl)c(C)cc1NC(=O)CCc1nc2cccnc2n1-c1ccccc1	none
Cc1nc(NC(=O)c2ccccc2)sc1-c1csc(NCCc2ccccc2)n1	Tau fibril FP inconclusive, Tau ThT inhib 16µM, Tau fluor cs 16µM[quencher]
COc1ccc(OC)c(NC(=O)c2cnc(Nc3ccc(C)c(Cl)c3)c3ccccc23)c1	Tau fibril FP inconclusive, Tau fluor cs inconclusive
Cc1nc(SCC(=O)c2cccc([N+](=O)[O-])c2)n[nH]1	Tau fibril FP inconclusive, Tau ThT inhib 40µM
CCc1ccc(NCc2cc3cc4c(cc3n(CC(=O)Nc3ccc(OC)cc3)c2=O)OCO4)cc1	Tau fibril FP inconclusive, Tau fluor cs inconclusive
c1csc(-c2cn3ccc4ccccc4c3n2)c1	Tau ThT inhib 10µM
Cc1cccc(OCC(=O)Nc2ccc3nc(Nc4cccc(C(F)(F)F)c4)cc(C)c3c2)c1	TexasRed fluor inconclusive, Tau fluor cs inconclusive
CC(=O)/C(N=Nc1ccc2c(c1)OCCO2)=C(\C)O	Tau ThT inhib 10µM
COc1cc(/C=N/n2cc(-c3ccccc3)[nH]c2=S)cc(OC)c1O	Tau ThT inhib 20µM, Tau fluor cs inconclusive
CC1CCc2c(sc(NC(=O)c3ccccc3)c2C(=O)Nc2ccccc2)C1 (stereo not given)	none
Cc1ccc(C(=O)N/N=C/c2ccc(-c3cccc(Cl)c3)o2)cn1	Tau fluor cs inconclusive
COC(=O)C1=C(C(=O)OC)[C@@H]2N(C)c3ccccc3[C@@]23C[C@@H](C(=O)OC)N(S(=O)(=O)c2ccc(C(F)(F)F)cc2)C3=N1	none
Cc1cccc(NC(=O)c2sc3nc4c(c(-c5cccs5)c3c2N)CN(C)CC4)c1	Tau fibril FP inconclusive, Tau ThT inhib 16µM, Tau fluor cs 28µM[quencher]
O=Cc1s/c(=N\S(=O)(=O)c2ccccc2)n(CCCCl)c1Cl	Tau fibril FP inconclusive, Tau ThT inhib 28µM
Oc1c(N=Nc2ccccc2)sc2ccccc12	Tau ThT inhib 2.5µM
CCOc1ccc(C2c3c(oc4ccc(C)cc4c3=O)C(=O)N2Cc2ccc3c(c2)OCO3)cc1OC (stereo not given)	none
CCCc1ccc(O)c(N=Cc2cc(Br)cc(OCC)c2O)c1	Tau ThT inhib 14µM
COC(=O)c1c(NC(=O)CN2CCC3(O)CCCCC3C2c2ccc(OC)cc2OC)sc(C)c1C (stereo not given)	TexasRed fluor 100µM[quencher], TRb-SRC2 inh inconclusive
CC(=Nc1ccc(O)cc1)c1sc2ccccc2c1O	Tau ThT inhib 4.5µM, Tau fluor cs inconclusive
COc1ccc(/C=C2\CCn3c2nc2cc(C(=O)O)ccc2c3=O)cc1OC	Tau ThT inhib inconclusive
Cc1ccc(C(=O)N/N=C/c2ccc(-c3ccccc3[N+](=O)[O-])o2)cn1	TexasRed fluor 32µM[quencher], TRb-SRC2 inh inconclusive
Cc1c(Br)c(=O)oc2c(Br)c(O)c(O)cc12	Tau fibril FP inconclusive, Tau ThT inhib 13µM, Tau fluor cs inconclusive
Cc1cc(C)cc(NC(=O)NCCn2nnc3cc(S(=O)(=O)N(C)C)ccc32)c1	none
COc1ccc(C2C3C=CCCC3(C)C(=O)N2Cc2ccccc2)cc1Cl (stereo not given)	none (no result: Tau fibril FP, Tau ThT inhib, Tau fluor cs)
Cc1ccc(NS(=O)(=O)c2cc(NC(=O)C(C)Oc3ccccc3)ccc2C)c(C)c1 (stereo not given)	none
O=C(c1ccc([N+](=O)[O-])cc1)n1nc(-c2ccccc2)nc1NCc1ccccc1	none
O=C(O)c1cccc(S(=O)(=O)Nc2ccc3[nH]c(=O)[nH]c3c2)c1	Tau ThT inhib inconclusive, Tau fluor cs inconclusive
S=c1[nH]c(-c2ccccc2)cn1/N=C/c1cccc2ccccc12	Tau ThT inhib 3.55µM, Tau fluor cs inconclusive
CCOC(=O)c1c(NC(=O)CSc2cn(CCNC(=O)c3ccccc3OC)c3ccccc23)sc2c1CCCC2	none
Cc1oc(-c2ccc(C(=O)Nc3ccc(F)cc3)cc2)nc1COc1ccccc1	none
C=C[C@@]1(C)CC[C@H]2C(=CC[C@@H]3[C@]2(C)CCC[C@@]3(C)C(=O)O)C1	none (no result: Tau fibril FP, Tau ThT inhib, Tau fluor cs)
CCCc1nc2c(=O)n(C)c(=O)nc-2n(C)n1	Tau fibril FP inconclusive, Tau ThT inhib 14.1µM, TRb-SRC2 inh inconclusive
Oc1ccccc1-c1nc(-c2cccs2)c(-c2cccs2)[nH]1	Tau fibril FP inconclusive, Tau ThT inhib 14µM, Tau fluor cs 4.5µM[quencher]
C=CCN1C(=O)N/C(=C/c2ccc(C)o2)C1=O	Tau fibril FP inconclusive, Tau ThT inhib 25µM
C=CCNC(=O)/C(C#N)=C\c1cc(Cl)c(O)c(OCC)c1	Tau ThT inhib inconclusive
BrC/C=C/CBr	none (no result: Tau fibril FP, Tau ThT inhib, Tau fluor cs)
Oc1ccc(/C=N/n2cc(-c3ccccc3)[nH]c2=S)cc1	Tau ThT inhib 10µM, Tau fluor cs inconclusive
CCN(CC)c1ccc(NC(=O)Nc2ccc(C(C)=O)cc2)cc1	Tau ThT inhib inconclusive, Tau fluor cs 14µM[quencher]
CC(=Nc1cccc(C)c1)c1sc2ccccc2c1O	Tau ThT inhib inconclusive, Tau fluor cs inconclusive
O=C(COC(=O)C1CC(O)CN1S(=O)(=O)c1ccc(Cl)cc1)c1ccccc1Cl (stereo not given)	none
Nc1c(O)ccc2c1C(=O)c1ccccc1C2=O	Tau fibril FP inconclusive, TexasRed fluor inconclusive, Tau ThT inhib 14µM, Tau fluor cs inconclusive, TRb-SRC2 inh inconclusive
COc1c(Cl)cc(C(=O)Nc2cccc(-c3nc4ccccc4[nH]3)c2)cc1Cl	Tau fibril FP 22µM, Tau ThT inhib inconclusive, Tau fluor cs inconclusive
CCOC(=O)c1c(C)[nH]c(C)c1S(=O)(=O)N1CCCC(C(=O)Nc2ccc(F)cc2F)C1 (stereo not given)	none
